# Source: PubChem BioAssay (NCI)
# Compounds without any hit were thinned out: in the full panel of roughly 83,000, 20% have a hit.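 Cell lines were cultured in 96-well plates, exposed to a single compound concentration, and assessed for percent growth 48 hours later.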 Unmarked numbers belong to inactive results. Calls of active or inactive are those of the source. The calls were made as follows: active = growth percent below 10; inactive = the rest.
# Tested on: HCC-2998 colon
# Experiment: NCI-60 one-dose screen, 48 h (100 = growth as untreated, 0 = no growth, -100 = all killed)
# Conditions: 10 µM
row,Structure (SMILES),growth
1,COc1ccc(C2CC(c3ccc(N(C)C)cc3)=NN2c2ccc(S(N)(=O)=O)cc2)cc1 (stereo not drawn),75%
2,COc1ccc(-c2nc(-c3nc4ccc(OC)cc4[nH]3)cc3c2[nH]c2ccccc23)cc1,57.4%
3,COc1cc(C(=O)N2CCN(c3ccccc3OC)CC2)c(N)cc1OCCCN1CCN(c2ccccc2OC)CC1,101%
4,COc1cc(-c2nc(Nc3nc4ccccc4s3)[nH]c(=O)c2C#N)cc(OC)c1O,104%
5,ClCC#CCSc1ncnc2c1ncn2CC#CCCl,-24.9% (active)
6,Cc1ccc(S(=O)(=O)Oc2ccc3c4c(c(=O)oc3c2)CCCCC4)cc1,51.4%
7,O=C1Nc2ccccc2C1=NC1CCCCC1,107%
8,O=c1cc(-c2ccccc2)[nH]n1-c1nc2ccccc2[nH]1,59.3%
9,COc1ccc(-c2nc3sc(-c4ccccc4)c(-c4ccccc4)n3c2/C=C/C(=O)c2ccccn2)cc1,90.9%
10,CC(C)C[C@H](NC(=O)[C@H](Cc1cccc2ccccc12)NS(=O)(=O)c1cccc2cccnc12)B(O)O,-89.2% (active)
11,NC(=S)N=Nc1c(O)c2ccccc2c2ccccc12,98.6%
12,CCN(CC)CCSCCCNc1c2ccc(Cl)cc2nc2ccc(OC)cc12,-73.2% (active)
13,Cc1cccc(NC2=C(C#N)C(=O)NC3(CCCC3)S2)c1,95.8%
14,c1ccc2c(-c3nc(N4CCOCC4)c4c5c(sc4n3)CCCCCC5)cccc2c1,106%
15,COC(=O)[C@@H]1[C@H](O)[C@H](C)[C@H](O)[C@@](C)(O)/C=C\C=C(C)C(=O)Nc2c(C)c(OC(C)=O)c3c(c2O)C(=O)C(C)=C2OCOC(=C23)C(C)=C[C@@](C)(O)[C@H](O)[C@@H](C)[C@H]1OC(C)=O,120%
16,COc1cc(OC)cc(-c2cncn2-c2ccc(-c3nc4cc(OC)cc(OC)c4s3)cc2)c1,70.2%
17,c1ccc2c(c1)oc1c3cccnc3ccc21,92.7%
18,CC(=O)CSC(C)=O,110%
19,COc1ccc(-c2nn(-c3cccc(NC(=O)Nc4ccc(Cl)c(C(F)(F)F)c4)c3)cc2-c2ccncc2)cc1Cl,37.7%
20,CC(=O)OCc1cc(-c2nc3ccccc3[nH]c2=O)nn1-c1ccc(Cl)cc1,87%

row,Structure (SMILES),growth
1,COc1ccc(-c2nn(-c3cccc(NC(=O)c4ccc(N5CCOCC5)c(C(F)(F)F)c4)c3)cc2-c2ccncc2)cc1Cl,67.6%
2,COc1ccc(-c2nn(-c3cccc(NC(=O)Nc4cccc(C(F)(F)F)c4)c3)cc2-c2ccncc2)cc1Cl,30.5%
3,CC(C)=CCc1ccc(O)c(=O)cc1C(C)C,7.5% (active)
4,CCOC1(OCC)OC(c2ccccc2)=C(C#N)C(/C=C\c2ccccc2)C1(OCC)OCC (stereo not drawn),83.1%
5,O=C(O)c1ccc(P(=O)(O)O)c([N+](=O)[O-])c1,111%
6,O=c1[nH]c2ccc(Cl)cc2c2ccccc12,52.4%
7,CCOC(=O)c1ccoc1,113%
8,COc1ccc(Nc2ccnc(NCCNc3ccnc4cc(Cl)ccc34)n2)cc1,41.1%
9,N=c1c2c(-c3ccccc3)c(-c3ccccc3)n(Cc3ccccc3)c2ncn1CCCO,64.3%
10,COc1cc(Cl)cc(-c2nn(-c3cccc(NC(=O)Nc4ccc(Cl)c(Cl)c4)c3)cc2-c2ccncc2)c1,26.7%
11,Cc1ccc(NC(=O)NC2CCCCC2)cc1,111%
12,COc1cc(NC(=O)c2sc3nc4c(cc3c2N)C(O)CCC4)cc(OC)c1 (stereo not drawn),78.9%
13,N#Cc1c(C#N)c(SSc2c(C#N)c(C#N)c(N)n2-c2ccccc2)n(-c2ccccc2)c1N,96.3%
14,COc1cc(-c2cc(/C=C/C(=O)c3ccc(Cl)c(Cl)c3)[nH]n2)cc(OC)c1OC,107%
15,Nc1ccccc1NC(=O)CCCCC(=O)Nc1ccc2c(c1)/C(=C/c1ccc[nH]1)C(=O)N2,87.5%
16,COc1cc(NC(=O)CSc2nc3ccccc3c(=O)n2CCc2ccccc2)cc(OC)c1OC,35%
17,O=[P@@]1(c2ccccc2)O[C@H](COCc2ccccc2)[C@@H](OCc2ccccc2)[C@H](OCc2ccccc2)[C@H]1O,103%
18,Cc1ccc(C(=O)Nc2cccc(F)c2)cc1NC(=O)C1(c2ncnc3[nH]ccc23)CC1,60.5%
19,O=C(O)c1ccc(Cl)cc1Nc1ccc(F)cc1,81.9%

# Tested on: KM12 colon
# Experiment: as above
# Conditions: 10 µM
row,Structure (SMILES),growth
1,COc1ccc(C2CC(c3ccc(N(C)C)cc3)=NN2c2ccc(S(N)(=O)=O)cc2)cc1 (stereo not drawn),29.1%
2,COc1ccc(-c2nc(-c3nc4ccc(OC)cc4[nH]3)cc3c2[nH]c2ccccc23)cc1,20.4%
3,COc1cc(C(=O)N2CCN(c3ccccc3OC)CC2)c(N)cc1OCCCN1CCN(c2ccccc2OC)CC1,88.4%
4,COc1cc(-c2nc(Nc3nc4ccccc4s3)[nH]c(=O)c2C#N)cc(OC)c1O,114%
5,ClCC#CCSc1ncnc2c1ncn2CC#CCCl,6.96% (active)
6,Cc1ccc(S(=O)(=O)Oc2ccc3c4c(c(=O)oc3c2)CCCCC4)cc1,35.3%
7,O=C1Nc2ccccc2C1=NC1CCCCC1,95.9%
8,O=c1cc(-c2ccccc2)[nH]n1-c1nc2ccccc2[nH]1,38%
9,COc1ccc(-c2nc3sc(-c4ccccc4)c(-c4ccccc4)n3c2/C=C/C(=O)c2ccccn2)cc1,83.6%
10,CC(C)C[C@H](NC(=O)[C@H](Cc1cccc2ccccc12)NS(=O)(=O)c1cccc2cccnc12)B(O)O,-73.8% (active)
11,NC(=S)N=Nc1c(O)c2ccccc2c2ccccc12,92%
12,CCN(CC)CCSCCCNc1c2ccc(Cl)cc2nc2ccc(OC)cc12,-10.9% (active)
13,Cc1cccc(NC2=C(C#N)C(=O)NC3(CCCC3)S2)c1,104%
14,c1ccc2c(-c3nc(N4CCOCC4)c4c5c(sc4n3)CCCCCC5)cccc2c1,109%
15,COC(=O)[C@@H]1[C@H](O)[C@H](C)[C@H](O)[C@@](C)(O)/C=C\C=C(C)C(=O)Nc2c(C)c(OC(C)=O)c3c(c2O)C(=O)C(C)=C2OCOC(=C23)C(C)=C[C@@](C)(O)[C@H](O)[C@@H](C)[C@H]1OC(C)=O,112%
16,COc1cc(OC)cc(-c2cncn2-c2ccc(-c3nc4cc(OC)cc(OC)c4s3)cc2)c1,38.5%
17,c1ccc2c(c1)oc1c3cccnc3ccc21,98.9%
18,CC(=O)CSC(C)=O,107%
19,COc1ccc(-c2nn(-c3cccc(NC(=O)Nc4ccc(Cl)c(C(F)(F)F)c4)c3)cc2-c2ccncc2)cc1Cl,4% (active)
20,CC(=O)OCc1cc(-c2nc3ccccc3[nH]c2=O)nn1-c1ccc(Cl)cc1,108%

row,Structure (SMILES),growth
1,COc1ccc(-c2nn(-c3cccc(NC(=O)c4ccc(N5CCOCC5)c(C(F)(F)F)c4)c3)cc2-c2ccncc2)cc1Cl,43.7%
2,COc1ccc(-c2nn(-c3cccc(NC(=O)Nc4cccc(C(F)(F)F)c4)c3)cc2-c2ccncc2)cc1Cl,0.879% (active)
3,CC(C)=CCc1ccc(O)c(=O)cc1C(C)C,26.4%
4,CCOC1(OCC)OC(c2ccccc2)=C(C#N)C(/C=C\c2ccccc2)C1(OCC)OCC (stereo not drawn),84.3%
5,O=C(O)c1ccc(P(=O)(O)O)c([N+](=O)[O-])c1,105%
6,O=c1[nH]c2ccc(Cl)cc2c2ccccc12,65.2%
7,CCOC(=O)c1ccoc1,104%
8,COc1ccc(Nc2ccnc(NCCNc3ccnc4cc(Cl)ccc34)n2)cc1,62.2%
9,N=c1c2c(-c3ccccc3)c(-c3ccccc3)n(Cc3ccccc3)c2ncn1CCCO,29.9%
10,COc1cc(Cl)cc(-c2nn(-c3cccc(NC(=O)Nc4ccc(Cl)c(Cl)c4)c3)cc2-c2ccncc2)c1,14.3%
11,Cc1ccc(NC(=O)NC2CCCCC2)cc1,101%
12,COc1cc(NC(=O)c2sc3nc4c(cc3c2N)C(O)CCC4)cc(OC)c1 (stereo not drawn),69.5%
13,N#Cc1c(C#N)c(SSc2c(C#N)c(C#N)c(N)n2-c2ccccc2)n(-c2ccccc2)c1N,106%
14,COc1cc(-c2cc(/C=C/C(=O)c3ccc(Cl)c(Cl)c3)[nH]n2)cc(OC)c1OC,26.2%
15,Nc1ccccc1NC(=O)CCCCC(=O)Nc1ccc2c(c1)/C(=C/c1ccc[nH]1)C(=O)N2,15.9%
16,COc1cc(NC(=O)CSc2nc3ccccc3c(=O)n2CCc2ccccc2)cc(OC)c1OC,7.82% (active)
17,O=[P@@]1(c2ccccc2)O[C@H](COCc2ccccc2)[C@@H](OCc2ccccc2)[C@H](OCc2ccccc2)[C@H]1O,98.1%
18,Cc1ccc(C(=O)Nc2cccc(F)c2)cc1NC(=O)C1(c2ncnc3[nH]ccc23)CC1,82.7%
19,O=C(O)c1ccc(Cl)cc1Nc1ccc(F)cc1,74.5%
